Results on 9 compounds are retold here after PubChem BioAssay (Tox21).

Records with an inconclusive call do not appear. Calls of active or inactive are those of the source. Calls come from the whole dose curve; as a rule, active = well fitted curve in the direction sought with a large enough effect in the repeat runs; inconclusive = weak or mixed curves; inactive = no such curve, though single readings can be large; an effect the other way counts as inactive or inconclusive.
% is set by controls: 0 for no effect and ±100 for the full control effect; potency is the fitted concentration of half-maximal effect.

A short description of one test: qHTS assay to identify small molecule antagonists of the peroxisome proliferator-activated receptor gamma (PPARg) signaling pathway - cell viability counter screen (AID 743194). Note: nearly all actives have a fitted effect of over 55% in size. The following applies: PPARg-bla HEK293H viability, CellTiter-Glo luminescence, 17 h, co-treated with 50 nM rosiglitazone; series mostly up to 62.6 µM; activity change, negative = cytotoxicity: at the top concentration. In a few lines: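 Cytotoxicity counter screen in PPARg-bla HEK293H cells, same wells as reporter assay. Compounds plus 50 nM rosiglitazone (final) for 17 h at 37 C, then viability read by CellTiter-Glo luminescence.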
In general terms: qHTS replaces the single test concentration by a dilution series.
Consider `Clc1nc(C(Cl)(Cl)Cl)c(Cl)c(Cl)c1Cl`, for which the Potency is 38.9 µM (active).

For the compound `CC(C)c1ccc2sc3ccccc3c(=O)c2c1`, the “activity change, negative = cytotoxicity” value is -3.11% (inactive).

Consider `NCc1cccc(C2CCN(C(=O)c3ccc(C#Cc4ccccc4F)o3)CC2)c1`, for which the Potency is 19.5 µM (active).

Turning to `COc1cc(/C=C/C(=O)CC(=O)/C=C/c2ccc(O)c(OC)c2)ccc1O`, the Potency was 43.9 µM (active).

Consider `O=C1OC(=O)c2cc(-c3ccc4c(c3)C(=O)OC4=O)ccc21`, for which the “activity change, negative = cytotoxicity” value was 28.9% (inactive).

On to `CCCCCCCCCC[N+](C)(CCCCCCCCCC)CCC[Si](OC)(OC)OC`, for which the Potency is 30.9 µM (active).

In the case of `C[C@H]1O[C@@H](O[C@H]2CC[C@@]3(C)[C@H](CC[C@@H]4[C@@H]3C[C@@H](O)[C@]3(C)[C@@H](C5=CC(=O)OC5)CC[C@]43O)C2)C[C@H](O)[C@@H]1O[C@H]1C[C@H](O)[C@H](O[C@H]2C[C@H](O)[C@H](O[C@@H]3O[C@H](CO)[C@@H](O)[C@H](O)[C@H]3O)[C@@H](C)O2)[C@@H](C)O1`, the Potency was 0.15 µM (active).

The nature of the next test: qHTS assay for small molecule activators of the heat shock response signaling pathway - cell viability counter screen (AID 743209). Note: nearly all actives have a fitted effect of over 50% in size. The following applies: HSE-bla HeLa viability, CellTiter-Glo luminescence, 5 h; series mostly up to 62.6 µM; activity change, negative = cytotoxicity: at the top concentration. In a few lines: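 Cytotoxicity counter screen run in the same wells as the heat-shock bla reporter assay: HeLa HSE-bla cells, 5 h compound exposure at 37 C, viability read by CellTiter-Glo luminescence.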
`Clc1nc(C(Cl)(Cl)Cl)c(Cl)c(Cl)c1Cl`: the Potency was 17.4 µM (active).

Consider `CCOc1ccc([N+](=O)[O-])cc1`, for which the Potency was 44.3 µM (active).

With `CCCCCCCCCC[N+](C)(CCCCCCCCCC)CCC[Si](OC)(OC)OC`, the Potency was 13.8 µM (active).

`CC(Cc1ccc(O)c(O)c1)C(C)Cc1ccc(O)c(O)c1` (centres undefined): the “activity change, negative = cytotoxicity” value was -17.7% (inactive).

On to `C[C@H]1O[C@@H](O[C@H]2CC[C@@]3(C)[C@H](CC[C@@H]4[C@@H]3C[C@@H](O)[C@]3(C)[C@@H](C5=CC(=O)OC5)CC[C@]43O)C2)C[C@H](O)[C@@H]1O[C@H]1C[C@H](O)[C@H](O[C@H]2C[C@H](O)[C@H](O[C@@H]3O[C@H](CO)[C@@H](O)[C@H](O)[C@H]3O)[C@@H](C)O2)[C@@H](C)O1`, for which the Potency is 1.06 µM (active).

The nature of a further test: qHTS assay to identify small molecule agonists of the peroxisome proliferator-activated receptor delta (PPARd) signaling pathway - cell viability counter screen (AID 743211). Note: nearly all actives have a fitted effect of over 55% in size. As to conditions: PPARd-bla HEK293H viability, CellTiter-Glo luminescence, 17 h; series mostly up to 62.6 µM; activity change, negative = cytotoxicity: at the top concentration. The method, boiled down: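 Multiplexed format: after the 2 h room-temperature LiveBLAzer B/G FRET step, CellTiter-Glo was added to the same wells. Luminescence after 30 min gave cell viability; compound exposure was 17 h at 37C.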
Turning to `Clc1nc(C(Cl)(Cl)Cl)c(Cl)c(Cl)c1Cl`, the Potency is 34.7 µM (active).

Turning to `NCc1cccc(C2CCN(C(=O)c3ccc(C#Cc4ccccc4F)o3)CC2)c1`, the Potency is 21.9 µM (active).

For `COc1cc(/C=C/C(=O)CC(=O)/C=C/c2ccc(O)c(OC)c2)ccc1O`, the Potency is 34.9 µM (active).

`CCOc1ccc([N+](=O)[O-])cc1`: the Potency is 49.7 µM (active).

As to `CCCCCCCCCC[N+](C)(CCCCCCCCCC)CCC[Si](OC)(OC)OC`, the Potency is 9.77 µM (active).

For the compound `CC(Cc1ccc(O)c(O)c1)C(C)Cc1ccc(O)c(O)c1` (centres undefined), the “activity change, negative = cytotoxicity” value is -21.3% (inactive).

Take `C[C@H]1O[C@@H](O[C@H]2CC[C@@]3(C)[C@H](CC[C@@H]4[C@@H]3C[C@@H](O)[C@]3(C)[C@@H](C5=CC(=O)OC5)CC[C@]43O)C2)C[C@H](O)[C@@H]1O[C@H]1C[C@H](O)[C@H](O[C@H]2C[C@H](O)[C@H](O[C@@H]3O[C@H](CO)[C@@H](O)[C@H](O)[C@H]3O)[C@@H](C)O2)[C@@H](C)O1`: the Potency is 0.298 µM (active).
